From PubChem BioAssay AID1159580 (chemical genetic matrix, 2015)
Hit rate of the full screen: of about 5,500 compounds, about 2,000 (36%) were called active. About 18% were inconclusive and are not listed. Rule as the data show it: active = normalized growth mostly below about 0.91 (no sharp cut-off); inconclusive = no clear call, values can overlap the other calls; inactive = mostly above about 0.92. Some of the results follow.

Experiment: chemical genetic growth profiling, strain panel (AID 1159580);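 also: tested at 20 µM; growth read once vehicle control cultures reached saturation at 30 °C; 1 = growth at the plate median or of vehicle wells; lower values mean less growth of the strain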
Settings: S. cerevisiae deletion strains, growth OD

Measured: normalized growth

CCNc1nc(Cl)nc(NCC)n1
inactive: locus YAL013W, strain DEP1, stronger effect = lower value 1 | locus YAL021C, strain ccr4, stronger effect = lower value 0.983 | locus YAL026C, strain drs2, stronger effect = lower value 1 | locus YAL030W, strain snc1, stronger effect = lower value 0.992 | locus YBL061C, strain skt5, stronger effect = lower value 0.991 | locus YBR009C, strain hhf1, stronger effect = lower value 0.995 | locus YBR021W, strain FUR4, stronger effect = lower value 1.03 | locus YBR023C, strain chs3, stronger effect = lower value 0.995 | locus YBR171W, strain sec66, stronger effect = lower value 0.99 | locus YBR229C, strain ROT2, stronger effect = lower value 0.993 | locus YBR231C, strain swc5, stronger effect = lower value 0.993 | locus YBR279W, strain paf1, stronger effect = lower value 1 | locus YCL011C, strain gbp2, stronger effect = lower value 1 | locus YCL016C, strain dcc1, stronger effect = lower value 1.01 | locus YCL029C, strain bik1, stronger effect = lower value 0.999 | locus YCL061C, strain MRC1, stronger effect = lower value 0.989 | locus YCL069W, strain vba3, stronger effect = lower value 0.968 | locus YCR088W, strain abp1, stronger effect = lower value 0.995 | locus YDL005C, strain med2, stronger effect = lower value 0.988 | locus YDL035C, strain GPR1, stronger effect = lower value 1 | locus YDL040C, strain nat1, stronger effect = lower value 0.999 | locus YDL074C, strain BRE1, stronger effect = lower value 0.975 | locus YDL101C, strain DUN1, stronger effect = lower value 1.01 | locus YDL134C, strain PPH21, stronger effect = lower value 1.01 | locus YDL185W, strain tfp1, stronger effect = lower value 0.991 | locus YDL192W, strain arf1, stronger effect = lower value 1 | locus YDR001C, strain nth1, stronger effect = lower value 0.998 | locus YDR069C, strain doa4, stronger effect = lower value 0.979 | locus YDR101C, strain arx1, stronger effect = lower value 0.994 | locus YDR137W, strain rgp1, stronger effect = lower value 1.01 | locus YDR150W, strain NUM1, stronger effect = lower value 0.971 | locus YDR159W, strain sac3, stronger effect = lower value 0.979 | locus YDR162C, strain NBP2, stronger effect = lower value 0.97 | locus YDR195W, strain ref2 0.942 | locus YDR297W, strain sur2, stronger effect = lower value 0.982 | locus YDR318W, strain mcm21, stronger effect = lower value 1 | locus YDR334W, strain swr1, stronger effect = lower value 0.996 | locus YDR335W, strain msn5, stronger effect = lower value 0.989 | locus YDR388W, stronger effect = lower value 1 | locus YDR392W, strain spt3, stronger effect = lower value 1.01 | locus YDR502C, strain sam2, stronger effect = lower value 1.01 | locus YEL003W, strain gim4, stronger effect = lower value 1.01 | locus YEL037C, strain rad23, stronger effect = lower value 1 | locus YEL061C, strain CIN8 (second series), stronger effect = lower value 0.997 | locus YEL061C, strain CIN8, stronger effect = lower value 0.997 | locus YER015W, strain faa2, stronger effect = lower value 1 | locus YER016W, strain bim1, stronger effect = lower value 1.01 | locus YER110C, stronger effect = lower value 0.996 | locus YER111C, strain swi4, stronger effect = lower value 0.996 | locus YER155C, strain BEM2 (second series), stronger effect = lower value 0.973 | locus YER155C, strain BEM2, stronger effect = lower value 1 | locus YER167W, strain BCK2, stronger effect = lower value 1 | locus YFR010W, strain ubp6, stronger effect = lower value 1 | locus YGL078C, strain dbp3, stronger effect = lower value 1 | locus YGL086W, strain mad1, stronger effect = lower value 1 | locus YGL167C, strain pmr1, stronger effect = lower value 1 | locus YGL173C, strain kem1, stronger effect = lower value 0.99 | locus YGL227W, strain vid30, stronger effect = lower value 0.978 | locus YGL240W, strain doc1, stronger effect = lower value 0.986 | locus YGL248W, strain PDE1, stronger effect = lower value 1.03 | locus YGL253W, strain hxk2, stronger effect = lower value 0.993 | locus YGR078C, strain PAC10, stronger effect = lower value 0.989 | locus YGR135W, strain pre9, stronger effect = lower value 1 | locus YGR229C, strain SMI1, stronger effect = lower value 1 | locus YGR252W, strain gcn5, stronger effect = lower value 1.02 | locus YHR013C, strain ard1, stronger effect = lower value 0.998 | locus YHR027C, strain rpn1, stronger effect = lower value 1 | locus YHR030C, strain SLT2, stronger effect = lower value 0.98 | locus YHR079C, strain IRE1 (second series), stronger effect = lower value 1.01 | locus YHR094C, strain hxt1, stronger effect = lower value 1 | locus YHR129C, strain ARP1, stronger effect = lower value 0.96 | locus YHR142W, strain chs7, stronger effect = lower value 1.02 | locus YHR200W, strain rpn10, stronger effect = lower value 1.01 | locus YIL066C, strain RNR3, stronger effect = lower value 1.01 | locus YIL073C, strain SPO22, stronger effect = lower value 1.09 | locus YIL125W, strain kgd1, stronger effect = lower value 1 | locus YIR030C, strain dcg1, stronger effect = lower value 1.01 | locus YJL092W, strain hpr5, stronger effect = lower value 1 | locus YJL095W, strain BCK1 (second series), stronger effect = lower value 0.994 | locus YJL095W, strain BCK1, stronger effect = lower value 0.994 | locus YJL115W, strain asf1, stronger effect = lower value 1 | locus YJL129C, strain trk1, stronger effect = lower value 0.986 | locus YJL134W, strain LCB3, stronger effect = lower value 0.993 | locus YJL154C, strain vps35, stronger effect = lower value 0.992 | locus YJL164C, strain tpk1, stronger effect = lower value 0.999 | locus YJL166W, strain qcr8, stronger effect = lower value 0.987 | locus YJL168C, strain set2, stronger effect = lower value 1.01 | locus YJL187C, strain SWE1 (second series), stronger effect = lower value 1
